From PubChem
CHT block: inhibitors of human choline transporter CHT. High affinity choline transporter 1 (Homo sapiens), Q9GZV3. CHT-expressing cells, membrane potential dye, choline response; stronger effect = lower value. B-score at 10 µM. 0.86% of 310,000 active;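 active means B-score over 3 SD under the library average, and starting fluorescence ratio not unusually high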;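 further: choline stimulus applied at its EC90 after an EC20 pre-addition; B-score computed on integrated fluorescence ratio after choline addition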
CHT PAM: CHT positive allosteric modulators, primary screen, cell-based, membrane potential dye, choline EC20; High affinity choline transporter 1 (Homo sapiens), Q9GZV3; CHT-expressing cells; stronger effect = higher value; LV-AA mutant CHT in HEK293 cells; B-score at 10 µM; 0.49% of 310,000 active; AID 488977, 2010;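 active means initial fluorescence not abnormally high and integrated response B-score, plate-corrected, over 3 SD above library mean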
ANO1 block: TMEM16A chloride channel inhibitors, primary screen, cell-based, HTS. HEK293 TMEM16A/YFP iodide influx fluorescence, ionomycin. Anoctamin-1 (Mus musculus), Q8BHY3. 1.2% of 310,000 active. normalized B-score (activity score, 25-100; higher = stronger inhibition) at 10 µM;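 active means ratio plate-corrected score three or more library SD toward inhibition, starting fluorescence score within five deviations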;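 further: score derived from kinetic fluorescence span divided by baseline fluorescence per well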
ANO1 activ: TMEM16A chloride channel activators or potentiators, primary screen, cell-based, HTS; Anoctamin-1 (Mus musculus), Q8BHY3; HEK293 TMEM16A/YFP-H148Q/I152L, iodide quench fluorescence; stronger effect = lower value; B-score at 10 µM; 0.3% of 340,000 active; AID 623877, 2012;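 active means fluorescence-ratio B-score plate-corrected deviation score at least 3 library SD below zero, with starting fluorescence score within 5 deviations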;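 further: channel opened by trigger with iodide after compound preincubation; score built on the fluorescence ratio of max minus min over baseline; more negative score means more quench and so TMEM16A activation or potentiation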
CHT act confirm: CHT activators, confirmation, cell-based, membrane potential dye, duplicate; 91% of 2,500 active; activation, % at 10 µM; CHT-expressing cells, membrane potential dye fluorescence (FDSS); % of choline EC20–EC90 response window; HEK293 expressing CHT LV-AA mutant; choline added at its EC20; shares compounds with CHT PAM;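 active means primary screen active, with duplicate mean activation above negative control mean plus 3 SD, cut at about 11% in these data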
HEK293 MP dye: membrane potential response in parental HEK293 cells, counter-screen for CHT activator project, cell-based, membrane potential dye | membrane potential dye fluorescence (FDSS); measured after EC20 choline addition | shares compounds with CHT PAM | 62% of 2,500 active | ratio readout change at 10 µM, hits read low;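 active means duplicate-averaged ratio beyond 3 SD from buffer wells, up or down, though filed actives are nearly all decreases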
* = called active by the depositor; i = inactive; . = no result shown. Most compounds without a hit are left out; they make up all but 2.3% or so of the library.

SMILES | CHT block | CHT PAM | ANO1 block | ANO1 activ | CHT act confirm | HEK293 MP dye
O=C(CC(=O)c1ccccc1)CC(O)(C=Cc1ccccc1)c1ccccc1 (stereo not given) | . | . | . | i | . | .
Cc1c(C(=O)N/N=C/c2cccnc2)sc(=S)n1C | i | i | i | i | 41* | -41*
Cc1cc(N2CCOCC2)nc2ccc(NC(=O)CCC(=O)N3CCCC(C)C3)cc12 (stereo not given) | i | i | i | i | 41* | -36*
CCCCCOc1ccc(C(=O)CCC(=O)NC(C)c2ccc(S(N)(=O)=O)cc2)cc1 (stereo not given) | . | . | . | i | . | .
O=C(OCC(=O)N1CCN(c2ccc(F)cc2)CC1)c1cnc2ccccc2n1 | . | . | . | i | . | .
CCOc1ccc(C(=O)Nc2ccc(N3CCN(C(C)=O)CC3)cc2)cc1[N+](=O)[O-] | i | i | i | i | . | .
COc1ccc2c(c1)C(C)=CC(C)(C)N2S(=O)(=O)c1ccc(C)cc1 | i | 7.9* | i | i | 41* | i
CN(Cc1cccc(F)c1)C(=O)C(c1ccccc1)c1ccccc1 | i | 6.5* | i | i | 6 | i
COc1ccccc1CNc1cc(CSc2ccc(Cl)cc2)nc(C)n1 | i | i | 25* | i | 23* | i
COc1cc(Nc2ccc(S(=O)(=O)N3CCN(C)CC3)cc2[N+](=O)[O-])cc(OC)c1 | i | i | i | i | 9 | -21*
COc1ccccc1CNS(=O)(=O)c1ccc2c(c1)CC(C)N2C(=O)C1CC1 (stereo not given) | i | i | i | i | . | .
CCN(CC)CCNC(=O)c1ccc2c(c1NCCO)C(=O)c1ccccc1C2=O | i | i | i | . | . | .
CCOc1ccc(-n2c(-c3ccc(OC)cc3)c[n+]3c2CCCCC3)cc1 | i | 6.4* | i | i | 41* | i
CCc1cc2cc(C)ccc2nc1SCC(=O)NC1CCCC1 | i | i | i | i | . | .
COc1ccc(/C=N/N=C2/NC(=O)CC(C(=O)O)S2)cc1 (stereo not given) | i | i | i | i | . | .
COCC1CCN(Cc2cn[nH]c2-c2ccc(OC)cc2F)C1 (stereo not given) | i | i | i | i | 21* | i
Cc1ccc2c(n1)sc1c(N)ncnc12 | i | 8.3* | i | i | 53* | -32*
Cc1cc(C)c2nc(NNC(=O)c3ccc(S(=O)(=O)N4CC(C)CC(C)C4)cc3)sc2c1 (stereo not given) | i | i | i | i | . | .
Cc1ccc(S(=O)(=O)NCCC(c2ccccc2)c2ccco2)cc1 (stereo not given) | i | i | i | i | . | .
CCOC(=O)c1cnc2ccc(C)cc2c1N(C)Cc1ccccc1 | i | i | i | i | 28* | i
O=C(COC(=O)c1ccc2c(=O)n3c(nc2c1)CCC3)NC1CCS(=O)(=O)C1 (stereo not given) | i | i | i | i | 40* | -48*
Cc1ccc2nc(C3CCN(CC(=O)Nc4ccc5c(c4)OCCO5)CC3)[nH]c2c1 | i | i | i | i | . | .
Cc1coc2cc3oc(=O)c(CCC(=O)N4CCC(C(=O)O)(c5ccccc5)CC4)c(C)c3cc12 | i | i | i | i | . | .
Cc1ccnc(NC(=O)CN2C(=O)c3ccccc3S2(=O)=O)c1 | i | i | i | i | . | .
COc1ccccc1N(C(=O)c1ccco1)C(C(=O)NC1CCCC1)c1cccs1 (stereo not given) | i | 11* | i | i | 23* | i
SMILES | CHT block | CHT PAM | ANO1 block | ANO1 activ | CHT act confirm | HEK293 MP dye
COC(=O)C1=C(C)N(C)C(=O)NC1c1c(O)ccc2ccccc12 (stereo not given) | i | i | i | i | . | .
Nc1cnnc(N/N=C\c2ccccc2)c1Cl | i | 6.4* | i | i | 57* | -54*
CN(CCO)S(=O)(=O)c1ccc2c(c1)C(=NNC(N)=O)c1cc(S(=O)(=O)N(C)CCO)ccc1-2 | i | 8.2* | i | i | 42* | -43*
O=C(Cn1c(-c2ccccc2)c[n+]2ccsc12)c1ccc(Br)cc1 | i | i | i | i | 42* | -34*
CC(C)Oc1ccc(CNC(=O)c2cc(S(=O)(=O)N3CCOCC3)cn2C)cc1 | i | i | i | i | . | .
CCOC(=O)C1=C(C)Nc2ccccc2N=C1NC(=O)c1oc2ccccc2c1COC | . | . | . | i | . | .
CC1=CC(=O)C(C(C)=Nc2cccc(Cl)c2)C(=O)O1 (stereo not given) | . | . | . | i | . | .
COc1ccc(NC(=O)C(c2ccccc2)N2CCN(c3ccccn3)CC2)cc1Cl (stereo not given) | i | 7.9* | i | i | 22* | i
Cc1ccc(NC(=O)CCc2nc3ccccc3c(=O)[nH]2)cc1S(=O)(=O)N1CCOCC1 | i | i | i | i | . | .
NC(=O)c1nc[nH]c1C(=O)Nc1cccc(NC(=O)c2cccc(C(F)(F)F)c2)c1 | . | . | . | i | . | .
COc1ccccc1COC(=O)C(NC(=O)c1ccc(C)cc1)C(C)C (stereo not given) | . | . | . | i | . | .
O=S(=O)(O)c1cccc(N=Nc2c(O)ccc3ccccc23)c1 | i | i | i | i | 33* | -39*
COC(=O)C1=C(C)NC(=O)/C1=C\c1cc(C)n(-c2c(C)cccc2C)c1C | i | i | i | i | 16* | i
CCc1ccc(Nc2n[n+](-c3ccccc3)c(-c3ccc(SC)cc3)s2)cc1 | i | 11* | i | i | 26* | i
COc1ccccc1CN(C)C(=O)C(c1ccccc1)c1ccccc1 | i | 11* | i | i | 30* | i
O=C(c1ccco1)N1CCN(c2ccnc3cc(Cl)ccc23)CC1 | i | i | i | i | 20* | -68*
COc1ccc(Cl)cc1C(=O)CSc1nnnn1C1CCCC1 | i | i | i | i | . | .
O=C(COC(=O)c1cc[n+]([O-])cc1)Nc1ccc(Cl)cc1Cl | . | . | . | i | . | .
COc1ccc(Cn2c(-c3ccc(C)cc3)c[n+]3ccccc23)cc1 | i | 11* | i | i | 62* | -51*
COc1cc(N)c(C(O)c2nccc3cc(OC)c(OC)cc23)cc1OC (stereo not given) | i | i | i | i | 70* | -51*
CCOC(=O)C1(CCOc2ccccc2)CCN(Cc2cccn2-c2ncccn2)CC1 | i | 15* | i | i | 38* | i
